An excerpt weighted towards active compounds, which were near 18% of everything screened.
RORg inh – inhibitors of mouse ROR gamma transcriptional activity | Potency, µM (doses to about 53.6 µM), actives largely listed as inhibitors | P51450 | 310,000 tested, 5.4% active | Drosophila S2 Gal4-RORgamma UAS-luciferase reporter, 20 h | AID 2551; also: nearly all actives have a fitted effect of over 60% in size
Target sequence (P51450 whole entry, looked up, the tested form may be a part): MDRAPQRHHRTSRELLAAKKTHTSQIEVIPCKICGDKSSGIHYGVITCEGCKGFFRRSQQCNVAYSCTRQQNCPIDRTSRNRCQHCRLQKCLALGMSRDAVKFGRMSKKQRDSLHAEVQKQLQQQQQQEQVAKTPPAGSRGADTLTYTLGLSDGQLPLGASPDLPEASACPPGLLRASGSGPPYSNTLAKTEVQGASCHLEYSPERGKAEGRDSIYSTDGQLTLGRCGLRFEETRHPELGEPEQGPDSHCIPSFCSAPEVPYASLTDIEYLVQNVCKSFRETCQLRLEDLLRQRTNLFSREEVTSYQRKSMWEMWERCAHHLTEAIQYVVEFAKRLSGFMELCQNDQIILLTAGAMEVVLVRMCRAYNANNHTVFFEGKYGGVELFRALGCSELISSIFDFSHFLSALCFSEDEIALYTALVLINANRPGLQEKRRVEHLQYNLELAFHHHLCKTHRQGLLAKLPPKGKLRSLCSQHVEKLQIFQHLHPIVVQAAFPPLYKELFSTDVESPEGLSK
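Using a luciferase readout, inhibitors were identified by reduced reporter activity in Drosophila cells coexpressing a copper-inducible Gal4–ROR gamma fusion and UAS-driven Photinus luciferase, incubated 20 hr after 700 uM copper sulfate.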
DT40 TDP1 CPT – DT40-hTDP1 cell growth loss with CPT | chicken DT40 Tdp1-/-;hTDP1 cells + 20 nM CPT, ATP luminescence, 48 h | 420,000 tested, 12% active | Potency, µM (doses to about 46.2 µM), most hits filed as inhibitors; also: nearly all actives have a fitted effect of over 55% in size
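Chicken DT40 Tdp1-/- cells complemented with human TDP1, 400 cells/well, exposed to compounds plus 20 nM camptothecin for at least 48 h at 37 C; viability read as ATP content by CellTiter-Glo luminescence.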
LDHA inh – LDHA (human) enzyme inhibition; 480,000 tested, 0.15% active; activity change, % (values are at about 110 or 230 µM); AID 1347041; purified LDHA, NADH/diaphorase-resazurin fluorescence; hits give low values; P00338; in the data active = activity change below about -30%; inconclusive = mostly about -25% to -30%
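LDH5 2 nM; NADH 0.06 mM, pyruvate 0.2 mM; 200 mM Tris pH 7.4, EDTA, Tween-20; 5 min RT. Detection: diaphorase 0.133 mg/mL + resazurin 37 µM, fluorescence ex540/em590 at 0 and 20 min; normalized to enzyme-free and DMSO wells.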
DT40 TDP1 no CPT – qHTS for Inhibitors of human tyrosyl-DNA phosphodiesterase 1 (TDP1): qHTS in cells in absence of CPT; DT40 Tdp1-/- hTDP1 cells, no CPT, ATP luminescence, 48 h; Potency, µM (series often up to 46.2 µM), most hits filed as inhibitors; 420,000 tested, 15% active; AID 686978, 2013; also: nearly all actives have a fitted effect of over 55% in size
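A cellular qHTS used chicken DT40 cells lacking endogenous Tdp1 but carrying stably transfected human TDP1. Compounds were applied without camptothecin, and cell growth kinetics were judged by ATP-dependent luminescence after ≥48 hr.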
Gal4-VP16 FLuc – inhibits Gal4-VP16 luciferase reporter, ROR gamma counter-screen; 310,000 tested, 3.5% active; Drosophila S2 Gal4-VP16 UAS-luciferase, luminescence, 20 h; Potency, µM (top dose mostly 53.6 µM), usual class: inhibitors; AID 2546;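 also: Gal4-VP16 expression switched on by copper sulfate through the metallothionein promoter; nearly all actives have a fitted effect of over 50% in size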
IL1B secr inh – inhibitors of inflammasome signaling (IL-1 beta secretion) | AID 743279 | THP-1 LPS/ATP IL-1B secretion, AlphaLISA, 16 h; hits give low values | activity change, % at 57.5 µM | 360,000 tested, 4.7% active; in the data active = activity change below about -50%; inconclusive = mostly about -30% to -49%
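THP-1 cells pretreated 1 hr with compounds (up to 57.5 uM final), then stimulated with LPS (250 ng/mL final) plus ATP (1.25 mM final); secreted IL-1B measured by AlphaLISA after 16 hr, decreased signal indicating inhibition.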
Large screens that a line does not name were inactive. Unless noted, calls follow the shape of the dose curve; as a rule, active = well fitted curve in the direction sought with a large enough effect; inconclusive = small, poorly fitted or top-dose-only effect, or another doubt; inactive = no such curve, though single readings can be large; an effect the other way counts as inactive or inconclusive.

CC1(C(=O)Nc2cccc(OC(F)(F)F)c2)Cc2c(-c3cccc(C(N)=O)c3)ccnc2O1 (stereo not drawn)	DT40 TDP1 CPT inconclusive, DT40 TDP1 no CPT 21µM (no result: RORg inh, Gal4-VP16 FLuc)
COc1ccccc1CN1C[C@@H]2C[C@@H](c3ccccc3OC)N3CCC[C@@]23C1=O	DT40 TDP1 CPT 16.4µM, DT40 TDP1 no CPT inconclusive
CCN1CCCC1CNC(=O)C(C)(C)C (stereo not drawn)	none (no result: RORg inh, DT40 TDP1 CPT, DT40 TDP1 no CPT, Gal4-VP16 FLuc, IL1B secr inh)
CCc1nc2ccc(C)cc2c(C(=O)Oc2cccc3cccnc23)c1C	DT40 TDP1 CPT inconclusive, DT40 TDP1 no CPT 23µM
COc1ccc(Nc2nc(Cl)nc(Nc3ccc(OC)cc3)n2)cc1	DT40 TDP1 no CPT inconclusive, Gal4-VP16 FLuc inconclusive
Cc1ccc(S(=O)(=O)Cn2nnnc2C(c2ccc(F)cc2)N2CCCCC2)cc1 (stereo not drawn)	RORg inh inconclusive, DT40 TDP1 CPT inconclusive, DT40 TDP1 no CPT 23µM
c1nc(N2CCC3(CC2)OCCO3)c2c3c(sc2n1)CCCC3	DT40 TDP1 CPT inconclusive, DT40 TDP1 no CPT inconclusive
CCN(c1ccc(NC(=O)CCc2nc3sc4c(c3c(=O)[nH]2)CCCC4)cc1)C(C)C	DT40 TDP1 CPT 29.1µM, DT40 TDP1 no CPT 23.1µM (no result: RORg inh, Gal4-VP16 FLuc)
CCOc1cc(C(=O)Nc2cccc(Cl)c2N2CCOCC2)cc(OCC)c1OCC	none (no result: RORg inh, DT40 TDP1 CPT, DT40 TDP1 no CPT, Gal4-VP16 FLuc, IL1B secr inh)
OCCCNc1ncnc2[nH]ncc12	none (no result: RORg inh, Gal4-VP16 FLuc)
O=C(NCC(c1ccco1)N1CCCC1)c1ccccc1Sc1ccc(C(F)(F)F)cc1[N+](=O)[O-] (stereo not drawn)	DT40 TDP1 CPT inconclusive, DT40 TDP1 no CPT inconclusive, IL1B secr inh -75 (no result: RORg inh, Gal4-VP16 FLuc)
Cc1cccc(NC2=C(NCCO)C(=O)c3ccccc3C2=O)c1	DT40 TDP1 CPT 16µM, DT40 TDP1 no CPT 21µM, IL1B secr inh -57
COCn1cnc(-c2ccccc2)c1-c1ccccc1	DT40 TDP1 no CPT inconclusive (no result: RORg inh, Gal4-VP16 FLuc)
O=C1C2=C(Nc3ccccc3SC2c2ccccc2C(F)(F)F)c2ccccc21 (stereo not drawn)	DT40 TDP1 CPT 5.8µM, DT40 TDP1 no CPT 3.3µM (no result: RORg inh, Gal4-VP16 FLuc, IL1B secr inh)
Cc1ccc(-n2c(-c3cccc(C)c3)n[nH]c2=S)cc1	RORg inh 3.2µM, DT40 TDP1 no CPT inconclusive, Gal4-VP16 FLuc 7.1µM
O=[N+]([O-])c1ccc(/C=N/c2nc3c(s2)CCCC3)cc1	none (no result: RORg inh, DT40 TDP1 CPT, DT40 TDP1 no CPT, Gal4-VP16 FLuc, IL1B secr inh)
COc1ccc(-c2nc3c(c(=O)[nH]c(=O)n3Cc3ccccc3)n2CC2CCCO2)cc1 (stereo not drawn)	none (no result: RORg inh, DT40 TDP1 CPT, DT40 TDP1 no CPT, Gal4-VP16 FLuc, IL1B secr inh)
CCc1ccc(CCC(=O)N2CCN(S(=O)(=O)c3ccc(Br)cc3)CC2)cc1	DT40 TDP1 CPT inconclusive, DT40 TDP1 no CPT 18µM (no result: RORg inh, Gal4-VP16 FLuc)
Cc1ccc(NC(=O)/C=C/c2ccc([N+](=O)[O-])s2)c(C)c1	DT40 TDP1 CPT 2.59µM, DT40 TDP1 no CPT 3.66µM, IL1B secr inh -95.6
Cc1ccc(CN2CCN(/N=C\C(Br)=C\c3ccccc3)CC2)cc1	DT40 TDP1 CPT 2.6µM, DT40 TDP1 no CPT 8.2µM, Gal4-VP16 FLuc inconclusive, IL1B secr inh -78
Cc1cccc2cc(C(c3nnnn3Cc3ccccc3)N3CCCc4ccccc43)c(=O)[nH]c12 (stereo not drawn)	DT40 TDP1 CPT 13µM, DT40 TDP1 no CPT 16µM
COc1ccc2nc(C#N)ccc2c1	none (no result: RORg inh, DT40 TDP1 CPT, DT40 TDP1 no CPT, Gal4-VP16 FLuc, IL1B secr inh)
O=C(OCn1ncc(Br)c(Br)c1=O)c1c(F)cccc1F	RORg inh 3.5µM, Gal4-VP16 FLuc 4.5µM (no result: DT40 TDP1 CPT, LDHA inh, DT40 TDP1 no CPT, IL1B secr inh)
C[C@H]1CN(C2CCCCC2)C(=O)[C@@H]1CC(=O)Nc1ccccc1	IL1B secr inh inconclusive (no result: RORg inh, Gal4-VP16 FLuc)
CCOC(=O)Cn1nc(/C=C/c2ccc(C(C)C)cc2)ccc1=O	RORg inh inconclusive, DT40 TDP1 CPT 14.6µM, DT40 TDP1 no CPT inconclusive
CCN1C(=O)/C(=C/c2cccs2)N(C)C1=S	DT40 TDP1 no CPT inconclusive
COc1ccc(NC(=O)CSc2nc3ccccc3n2Cc2cccc(OC)c2)cc1	DT40 TDP1 CPT inconclusive, DT40 TDP1 no CPT inconclusive (no result: RORg inh, Gal4-VP16 FLuc, IL1B secr inh)
CC1CCN(CCCNCc2ccccc2)CC1	none (no result: RORg inh, DT40 TDP1 CPT, DT40 TDP1 no CPT, Gal4-VP16 FLuc, IL1B secr inh)

Screens (PubChem BioAssay)
